From PubChem BioAssay (NCATS)
Inconclusive results are not listed. Calls of active or inactive are those of the source. Calls come from the whole dose curve. Numbered stars: 1 amine (or outer) side, 2 acyl side, 3 side chain; on linkers, the order of the positions; unused ones are H or OH. Square brackets hold non-standard residues; d marks the D form. Side chains are listed from the residue outwards. Peptide text beside a SMILES is read from it. * marks the point of attachment. Ethylenediamine = C(CN[*:2])N[*:1]; Hyp = O=C(O)[C@@H]1C[C@@H](O)CN1; Phg = N[C@H](C(=O)O)c1ccccc1; CO = O=C([*:1])[*:2]; Bn = c1ccc(C*)cc1

Tests used:
Details in all cases: outcome: dose series up to 57.1 µM unless noted
[1] = Primary qHTS for inhibitors of SARS-S pseudo-typed particle cell entry (AID 1479145); note: nearly all actives have a fitted effect of over 45% in size; for activity change, negative = inhibition: series mostly up to about 57 µM
[2] = Primary qHTS for Huh7 cytotoxicity: counterscreen for inhibitors of MERS-S pseudotyped particle cell entry (AID 1479147)
[3] = Primary qHTS for inhibitors of MERS-S pseudo-typed particle cell entry (AID 1479149); note: nearly all actives have a fitted effect of over 60% in size; for activity change, negative = inhibition: series mostly up to about 57 µM
[4] = Primary qHTS for Vero E6 cytotoxicity: counterscreen for inhibitors of SARS-S pseudo-typed particle cell entry (AID 1479150)
[5] = Cytotoxicity counterscreen for inhibitors of SARS-CoV-2 cell entry (AID 1645845); note: nearly all actives have a fitted effect of over 50% in size; for activity change, negative = cytotoxicity: series mostly up to about 57 µM
How it was run: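 48 h compound treatment (after 1 h preincubation), HEK293-ACE2 cells, 37 C/5% CO2; ATP luminescence endpoint; normalized to cell wells and media blanks.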
% is set by controls: 0 for no effect and ±100 for the full control effect.

C=CCOc1ccc(CC(=O)O)cc1Cl
inactive: Potency [1] | Potency [2] | Potency [3] | Potency [4] | Potency [5]

CCCCCCCCCCCCCCCC(=O)OC[C@@H](O)[C@H]1OC[C@H](O)[C@H]1O
inactive: Potency [1] | Potency [2] | Potency [3] | Potency [4] | Potency [5]

CCC(C)C(NC(=O)C(Cc1ccc(O)cc1)NC(=O)C(NC(=O)C(CCCN=C(N)N)NC(=O)C(N)CC(=O)O)C(C)C)C(=O)NC(Cc1cnc[nH]1)C(=O)N1CCCC1C(=O)NC(Cc1ccccc1)C(=O)O (stereo not given)
inactive: Potency [1] | Potency [2] | Potency [3] | Potency [4] | Potency [5]

CCCCC(CC)CCC(CC(C)C)OS(=O)(=O)O (stereo not given)
inactive: Potency [1] | Potency [2] | Potency [3] | Potency [4] | Potency [5]

C=C1CC[C@H](O)C/C1=C\C=C1/CCC[C@]2(C)[C@@H]([C@H](C)CC[C@H](O)C(C)(C)O)CC[C@@H]12
inactive: Potency [1] | Potency [2] | Potency [3] | Potency [4] | Potency [5]

CC(C)(C)NCC(O)CSc1nc(-c2ccc(C(N)=O)s2)cs1 (stereo not given)
inactive: Potency [1] | Potency [2] | Potency [3] | Potency [4] | Potency [5]

O=C(O)CCSC[C@H]1O[C@@H]2O[C@H]3[C@H](O)[C@@H](O)[C@@H](O[C@H]4[C@H](O)[C@@H](O)[C@@H](O[C@H]5[C@H](O)[C@@H](O)[C@@H](O[C@H]6[C@H](O)[C@@H](O)[C@@H](O[C@H]7[C@H](O)[C@@H](O)[C@@H](O[C@H]8[C@H](O)[C@@H](O)[C@@H](O[C@H]9[C@H](O)[C@@H](O)[C@@H](O[C@H]1[C@H](O)[C@H]2O)O[C@@H]9CSCCC(=O)O)O[C@@H]8CSCCC(=O)O)O[C@@H]7CSCCC(=O)O)O[C@@H]6CSCCC(=O)O)O[C@@H]5CSCCC(=O)O)O[C@@H]4CSCCC(=O)O)O[C@@H]3CSCCC(=O)O
inactive: Potency [1] | Potency [2] | Potency [3] | Potency [4] | Potency [5]

OC[C@H]1O[C@@H](OC[C@H]2O[C@@H](O[C@@H]3[C@@H](O)[C@H](O)O[C@H](CO)[C@H]3O)[C@H](O)[C@@H](O[C@@H]3O[C@H](CO)[C@@H](O)[C@H](O)[C@H]3O)[C@@H]2O)[C@H](O)[C@@H](O)[C@@H]1O
inactive: Potency [1] | Potency [2] | Potency [3] | Potency [4] | Potency [5]

Cn1c(=O)cc(N2CCCC(N)C2)n(Cc2ccccc2C#N)c1=O (stereo not given)
inactive: Potency [1] | Potency [2] | Potency [3] | Potency [4] | Potency [5]

CCO/N=C(\C(=O)N[C@@H]1C(=O)N2C(C(=O)O)=C(Sc3nc(-c4cc[n+](C)cc4)cs3)CS[C@H]12)c1nsc(NP(=O)(O)O)n1
inactive: Potency [1] | Potency [2] | Potency [3] | Potency [4] | Potency [5]

COC(=O)N[C@H](C(=O)N1CCC[C@H]1c1ncc(-c2ccc3c(c2)O[C@@H](c2ccccc2)n2c-3cc3cc(-c4cnc([C@@H]5CCCN5C(=O)[C@@H](NC(=O)OC)C(C)C)[nH]4)ccc32)[nH]1)C(C)C
inactive: Potency [1] | Potency [2] | Potency [3] | Potency [4] | Potency [5]

CC(C)(CO)C(O)C(=O)NCCCC(=O)O (stereo not given)
inactive: Potency [1] | Potency [2] | Potency [3] | Potency [4] | Potency [5]

C=C[C@@H]1C[C@]1(NC(=O)[C@@H]1C[C@@H]2CN1C(=O)[C@H](C(C)(C)C)NC(=O)O[C@@H]1C[C@H]1CCCCCc1nc3ccc(OC)cc3nc1O2)C(=O)NS(=O)(=O)C1CC1
inactive: Potency [1] | Potency [2] | Potency [3] | Potency [4] | Potency [5]

Cn1nnnc1SCC1=C(C(=O)O)N2C(=O)[C@H](NC(=O)C(O)c3ccccc3)C2SC1 (stereo not given in full)
inactive: Potency [1] | Potency [2] | Potency [3] | Potency [4] | Potency [5]

COc1ccc(NC(=O)c2ccc(C(=N)N(C)C)cc2)c(C(=O)Nc2ccc(Cl)cn2)c1
inactive: Potency [1] | Potency [2] | Potency [3] | Potency [4] | Potency [5]

CC(C)[C@@H](C)/C=C/[C@@H](C)[C@H]1CC[C@H]2/C(=C/C=C3\C[C@@H](O)CC[C@@H]3C)CCC[C@]12C
inactive: Potency [1] | Potency [2] | Potency [3] | Potency [4] | Potency [5]

CCCCCc1ccc(C)cc1O
inactive: Potency [1] | Potency [2] | Potency [3] | Potency [4] | Potency [5]

CC1(C)S[C@@H]2[C@H](NC(=O)C(C(=O)O)c3ccsc3)C(=O)N2[C@H]1C(=O)O (stereo not given in full)
inactive: Potency [1] | Potency [2] | Potency [3] | Potency [4] | Potency [5]

CC(C)C(=O)OCC(=O)[C@@]12OC(C3CCCCC3)O[C@@H]1C[C@H]1[C@@H]3CCC4=CC(=O)C=C[C@]4(C)[C@H]3[C@@H](O)C[C@@]12C (stereo not given in full)
inactive: Potency [1] | Potency [2] | Potency [3] | Potency [4] | Potency [5]

CCCCOC(=O)C(=O)Nc1cccc(-c2nn[nH]n2)c1
inactive: Potency [1] | Potency [2] | Potency [3] | Potency [4] | Potency [5]

Cn1cc(OCC(O)CNC(C)(C)C)c2ccccc2c1=O (stereo not given)
inactive: Potency [1] | Potency [2] | Potency [3] | Potency [4] | Potency [5]

CC(CCc1ccc(O)cc1)NCC(O)c1ccc(O)cc1 (stereo not given)
inactive: Potency [1] | Potency [2] | Potency [3] | Potency [4] | Potency [5]

NC(=O)[C@H]1O[C@@H](O)[C@H](O)[C@@H](O)[C@@H]1O
inactive: Potency [1] | Potency [2] | Potency [3] | Potency [4] | Potency [5]

CN(CCCCCCCCCCN(C)C(=O)Oc1cccc([N+](C)(C)C)c1)C(=O)Oc1cccc([N+](C)(C)C)c1
inactive: Potency [1] | Potency [2] | Potency [3] | Potency [4] | Potency [5]

N#Cc1cc(-c2n[nH]c(-c3ccncc3)n2)ccn1
inactive: Potency [1] | Potency [2] | Potency [3] | Potency [4] | Potency [5]

CC(=O)c1cc2cccc(OCC(O)CNC(C)C)c2o1 (stereo not given)
inactive: Potency [1] | Potency [2] | Potency [3] | Potency [4] | Potency [5]

CCCCC(CC)COC(=O)CC(C(=O)OCC(CC)CCCC)S(=O)(=O)O (stereo not given)
inactive: Potency [1] | Potency [2] | Potency [3] | Potency [4] | Potency [5]

Nc1nc2c(c(=O)[nH]1)N(C=O)C(CNc1ccc(C(=O)N[C@@H](CCC(=O)O)C(=O)O)cc1)CN2 (stereo not given in full)
inactive: activity change, negative = inhibition [1] -33% [at 0.573 µM] | activity change, negative = cytotoxicity [2] 2.64% [at 0.573 µM] | outcome [3] inactive [at 0.573 µM] | activity change, negative = cytotoxicity [4] 2.47% [at 0.573 µM] | outcome [5] inactive [at 0.702 µM]

CN(C)CC(c1ccc(O)cc1)C1(O)CCCCC1 (stereo not given)
inactive: Potency [1] | Potency [2] | Potency [3] | Potency [4] | Potency [5]

O=C(Cn1c(=O)sc2ccc(Cl)cc21)N1CCN(CCO)CC1
inactive: Potency [1] | Potency [2] | Potency [3] | Potency [4] | Potency [5]

CN(C)/C(N)=N/C(=N)N
inactive: outcome [1] inactive [setting not given] | outcome [2] inactive [setting not given] | outcome [3] inactive [setting not given] | outcome [4] inactive [setting not given] | outcome [5] inactive [setting not given]

CCCC(=O)O[C@]1(C(=O)COC(=O)CC)[C@@H](C)C[C@H]2[C@@H]3CCC4=CC(=O)C=C[C@]4(C)[C@@]3(F)[C@@H](O)C[C@@]21C
inactive: Potency [1] | Potency [2] | Potency [3] | Potency [4] | Potency [5]

CC1(C)S[C@@H]2[C@H](NC(=O)[C@H](N)c3ccccc3)C(=O)N2[C@H]1C(=O)OCOC(=O)[C@@H]1N2C(=O)C[C@H]2S(=O)(=O)C1(C)C
inactive: Potency [1] | Potency [2] | Potency [3] | Potency [4] | Potency [5]

Cc1cc(Nc2ccccc2C(=O)O)ccc1Cl
inactive: Potency [1] | Potency [2] | Potency [3] | Potency [4] | Potency [5]

FC(F)OC(Cl)C(F)(F)F (stereo not given)
inactive: Potency [1] | Potency [2] | Potency [3] | Potency [4] | Potency [5]

COC(=O)N[C@H](C(=O)N1CCC[C@H]1C(=O)Nc1ccc([C@@H]2CC[C@@H](c3ccc(NC(=O)[C@@H]4CCCN4C(=O)[C@@H](NC(=O)OC)C(C)C)cc3)N2c2ccc(C(C)(C)C)cc2)cc1)C(C)C
inactive: Potency [1] | Potency [2] | Potency [3] | Potency [4] | Potency [5]

CC1(C)[C@@H]2CC[C@@]1(C)[C@H](OC(=O)CSC#N)C2
inactive: Potency [1] | Potency [2] | Potency [3] | Potency [4] | Potency [5]

CN1C(=O)[C@]23C[C@H]4C(C)(C)[C@]5(CNc6c5ccc5c6OC=CC(C)(C)O5)C[C@@]41CN2CC[C@@]3(C)O
inactive: Potency [1] | Potency [2] | Potency [3] | Potency [4] | Potency [5]

OC[C@H]1O[C@@H](OCCc2ccc(O)cc2)[C@H](O)[C@@H](O)[C@@H]1O
inactive: Potency [1] | Potency [2] | Potency [3] | Potency [4] | Potency [5]

NCCCC[C@@H]1NC(=O)[C@@H](Cc2c[nH]c3ccccc23)NC(=O)[C@H](c2ccccc2)NC(=O)[C@@H]2C[C@@H](OC(=O)NCCN)CN2C(=O)[C@H](Cc2ccccc2)NC(=O)[C@H](Cc2ccc(OCc3ccccc3)cc2)NC1=O (cyclo([Hyp]([CO-Ethylenediamine])[Phg][dW]KY(Bn)F))
inactive: Potency [1] | Potency [2] | Potency [3] | Potency [4] | Potency [5]

NC(Cc1cc(I)c(Oc2cc(I)c(O)c(I)c2)c(I)c1)C(=O)O (stereo not given)
inactive: Potency [1] | Potency [2] | Potency [3] | Potency [4] | Potency [5]

Cc1cc2nc3c(=O)[nH]c(=O)nc-3n(C[C@@H](O)[C@@H](O)[C@@H](O)COP(=O)(O)O)c2cc1C
inactive: activity change, negative = inhibition [1] -30.5% [at 11.4 µM] | outcome [2] inactive [at 11.4 µM] | outcome [3] inactive [at 11.4 µM] | activity change, negative = cytotoxicity [4] 1.24% [at 11.4 µM] | activity change, negative = cytotoxicity [5] 3.55% [at 11.3 µM]

NC(=S)NS(=O)(=O)c1ccc(N)cc1
inactive: Potency [1] | Potency [2] | Potency [3] | Potency [4] | Potency [5]

CCCC(=O)Nc1ncnc2c1ncn2C1O[C@@H]2COP(=O)(O)O[C@H]2[C@H]1OC(=O)CCC (stereo not given in full)
inactive: Potency [1] | Potency [2] | Potency [3] | Potency [4] | Potency [5]

CCC(=O)O[C@]1(C(=O)COC(C)=O)CC[C@H]2[C@@H]3C[C@H](C)C4=CC(=O)C=C[C@]4(C)[C@H]3[C@@H](O)C[C@@]21C
inactive: Potency [1] | Potency [2] | Potency [3] | Potency [4] | Potency [5]

OC[C@H]1O[C@@H](O)[C@H](O)[C@@H](O)[C@@H]1O
inactive: Potency [1] | Potency [2] | Potency [3] | Potency [4] | Potency [5]

CCN1CCCC1CNC(=O)c1cc(S(=O)(=O)CC)ccc1OC (stereo not given)
inactive: Potency [1] | Potency [2] | Potency [3] | Potency [4] | Potency [5]

C[N+]1(C)[C@@H]2CC(OC(=O)C(O)(c3cccs3)c3cccs3)C[C@H]1[C@H]1O[C@@H]12 (stereo not given in full)
inactive: Potency [1] | Potency [2] | Potency [3] | Potency [4] | Potency [5]
